Assay results as given in PubChem BioAssay AID1159580 (chemical genetic matrix, 2015).
Out of some 5,500 compounds screened, about 2,000 (36%) were called active. Not shown: some 18% with an inconclusive outcome. No stated cut-off is given here; in the data, active means normalized growth mostly below about 0.91 (no sharp cut-off); inconclusive means no clear call, values can overlap the other calls; inactive means mostly above about 0.92. Some of the results follow.

Experiment: chemical genetic growth profiling, strain panel (AID 1159580);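 further: tested at 20 µM; growth read once vehicle control cultures reached saturation at 30 °C; 1 = growth at the plate median or of vehicle wells; lower values mean less growth of the strain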
Details: growth OD
[1] = S. cerevisiae deletion strains, locus YAL013W, strain DEP1, active compounds read low
[2] = S. cerevisiae deletion strains, locus YDL101C, strain DUN1, active compounds read low
[3] = S. cerevisiae deletion strains, locus YDR150W, strain NUM1, active compounds read low
[4] = S. cerevisiae deletion strains, locus YEL061C, strain CIN8, active compounds read low
[5] = S. cerevisiae deletion strains, locus YGR078C, strain PAC10, active compounds read low
[6] = S. cerevisiae deletion strains, locus YHR030C, strain SLT2, active compounds read low
[7] = S. cerevisiae deletion strains, locus YHR087W, strain rtc3, active compounds read low
[8] = S. cerevisiae deletion strains, locus YJR043C, strain POL32, active compounds read low
[9] = S. cerevisiae deletion strains, locus YJR075W, strain HOC1, active compounds read low
[10] = S. cerevisiae deletion strains, locus YLR039C, strain RIC1, active compounds read low
[11] = S. cerevisiae deletion strains, locus YLR058C, strain SHM2 (second series), active compounds read low
[12] = S. cerevisiae deletion strains, locus YLR085C, strain ARP6, active compounds read low
[13] = S. cerevisiae deletion strains, locus YLR262C, strain YPT6, active compounds read low
[14] = S. cerevisiae deletion strains, locus YML094W, strain GIM5, active compounds read low
[15] = S. cerevisiae deletion strains, locus YMR219W, strain ESC1, active compounds read low
[16] = S. cerevisiae deletion strains, locus YMR263W, strain SAP30, active compounds read low
[17] = S. cerevisiae deletion strains, locus YNL153C, strain GIM3, active compounds read low
[18] = S. cerevisiae deletion strains, locus YNL298W, strain CLA4 (second series), active compounds read low
[19] = S. cerevisiae deletion strains, locus YNL322C, strain KRE1, active compounds read low
[20] = S. cerevisiae deletion strains, locus YNR030W, strain Alg12, active compounds read low
[21] = S. cerevisiae deletion strains, locus YPL055C, strain LGE1, active compounds read low
[22] = S. cerevisiae deletion strains, locus YPL241C, strain CIN2, active compounds read low
[23] = S. cerevisiae deletion strains, locus YPR135W, strain CTF4, active compounds read low
[24] = S. cerevisiae strains, strain wild type, active compounds read low

Measured: normalized growth

O=C1NN(c2ccccc2)C(=S)Nc2ccccc21
inactive: [1] 1 | S. cerevisiae deletion strains, locus YBR229C, strain ROT2, active compounds read low 1.01 | [2] 0.988 | [3] 0.994 | [4] 1.01 | [5] 0.986 | [6] 0.986 | [7] 1 | S. cerevisiae deletion strains, locus YJL187C, strain SWE1, active compounds read low 0.988 | [8] 0.997 | [9] 0.994 | [10] 0.994 | [11] 1 | [12] 0.984 | [13] 0.999 | [14] 0.987 | [15] 0.999 | [16] 0.996 | S. cerevisiae deletion strains, locus YMR307W, strain GAS1, active compounds read low 0.965 | [17] 0.978 | [18] 1.01 | [19] 1.01 | [20] 1 | [21] 1.02 | [22] 0.98 | [23] 0.979 | [24] 1.01

S=C1NC2(CCCCC2)NN1c1ccccc1
active: [1] 0.869 | S. cerevisiae deletion strains, locus YCL061C, strain MRC1, active compounds read low 0.892 | [4] 0.14 | [5] 0.761 | [6] 0.1 | S. cerevisiae deletion strains, locus YKL190W, strain CNB1, active compounds read low 0.0617 | [10] 0.116 | [12] 0.0768 | [13] 0.114 | [14] 0.0764 | [16] 0.895 | [17] 0.884 | [18] 0.0996 | [20] 0.0942 | S. cerevisiae deletion strains, locus YOL006C, strain TOP1, active compounds read low 0.088 | [21] 0.759 | [22] 0.0946 | [23] 0.223 | [24] 0.0726
inactive: [2] 0.92 | [3] 0.836 | [7] 0.987 | [8] 0.94 | [9] 0.908 | [11] 0.98 | [15] 0.956 | [19] 0.988

Cc1ccc(-c2nc(NS(=O)(=O)c3cccc4nonc34)sc2C)cc1Cl
inactive: S. cerevisiae deletion strains, locus YAR019C, strain CDC15, active compounds read low 0.965 | S. cerevisiae deletion strains, locus YBL105C, strain PKC1, active compounds read low 0.972 | S. cerevisiae deletion strains, locus YBR135W, strain CKS1, active compounds read low 0.967 | S. cerevisiae deletion strains, locus YBR136W, strain MEC1, active compounds read low 0.973 | S. cerevisiae deletion strains, locus YBR160W, strain CDC28, active compounds read low 0.959 | S. cerevisiae deletion strains, locus YDL017W, strain CDC7, active compounds read low 0.97 | S. cerevisiae deletion strains, locus YDL028C, strain MPS1, active compounds read low 0.976 | [2] 0.962 | S. cerevisiae deletion strains, locus YDL108W, strain KIN28, active compounds read low 0.975 | S. cerevisiae deletion strains, locus YDL132W, strain cdc53, active compounds read low 0.964 | S. cerevisiae deletion strains, locus YDL214C, strain PRR2, active compounds read low 0.984 | S. cerevisiae deletion strains, locus YDR052C, strain DBF4, active compounds read low 0.972 | S. cerevisiae deletion strains, locus YDR054C, strain cdc34, active compounds read low 0.961 | S. cerevisiae deletion strains, locus YDR226W, strain ADK1, active compounds read low 0.97 | S. cerevisiae deletion strains, locus YDR477W, strain SNF1, active compounds read low 0.975 | S. cerevisiae deletion strains, locus YER123W, strain YCK3, active compounds read low 1 | S. cerevisiae deletion strains, locus YER133W, strain GLC7, active compounds read low 0.994 | S. cerevisiae deletion strains, locus YFL009W, strain cdc4, active compounds read low 0.972 | S. cerevisiae deletion strains, locus YFL029C, strain CAK1, active compounds read low 0.946 | S. cerevisiae deletion strains, locus YFR003C, strain YPI1, active compounds read low 0.965 | S. cerevisiae deletion strains, locus YFR019W, strain FAB1, active compounds read low 0.997 | S. cerevisiae deletion strains, locus YFR028C, strain CDC14, active compounds read low 0.964 | S. cerevisiae deletion strains, locus YGR040W, strain KSS1, active compounds read low 0.962 | S. cerevisiae deletion strains, locus YGR052W, strain FMP48, active compounds read low 1.07 | S. cerevisiae deletion strains, locus YGR092W, strain DBF2, active compounds read low 0.991 | [6] 1.06 | S. cerevisiae deletion strains, locus YHR079C, strain IRE1, active compounds read low 1.07 | S. cerevisiae deletion strains, locus YHR082C, strain KSP1, active compounds read low 1.09 | S. cerevisiae deletion strains, locus YHR205W, strain SCH9, active compounds read low 0.981 | S. cerevisiae deletion strains, locus YIL147C, strain SLN1, active compounds read low 0.972 | S. cerevisiae deletion strains, locus YJL095W, strain BCK1, active compounds read low 1.06 | S. cerevisiae deletion strains, locus YJL128C, strain PBS2, active compounds read low 0.975 | S. cerevisiae deletion strains, locus YJL157C, strain FAR1, active compounds read low 0.999 | S. cerevisiae deletion strains, locus YJR016C, strain ILV3, active compounds read low 0.972 | S. cerevisiae deletion strains, locus YJR066W, strain TOR1 (second series), active compounds read low 0.985 | S. cerevisiae deletion strains, locus YJR066W, strain TOR1, active compounds read low 1.1 | S. cerevisiae deletion strains, locus YKL048C, strain ELM1, active compounds read low 0.981 | S. cerevisiae deletion strains, locus YKL067W, strain YNK1, active compounds read low 1 | S. cerevisiae deletion strains, locus YKL101W, strain HSL1, active compounds read low 0.967 | S. cerevisiae deletion strains, locus YKL193C, strain SDS22, active compounds read low 0.968 | S. cerevisiae deletion strains, locus YKL203C, strain TOR2, active compounds read low 1.04 | S. cerevisiae deletion strains, locus YLR113W, strain HOG1, active compounds read low 0.963 | S. cerevisiae deletion strains, locus YLR133W, strain CKI1, active compounds read low 0.978 | S. cerevisiae deletion strains, locus YLR403W, strain SFP1, active compounds read low 0.985 | S. cerevisiae deletion strains, locus YML070W, strain DAK1, active compounds read low 0.987 | S. cerevisiae deletion strains, locus YMR001C, strain CDC5, active compounds read low 0.967 | S. cerevisiae deletion strains, locus YMR205C, strain PFK2 (second series), active compounds read low 0.981 | S. cerevisiae deletion strains, locus YMR277W, strain FCP1, active compounds read low 0.975 | S. cerevisiae deletion strains, locus YNL006W, strain LST8, active compounds read low 0.967 | S. cerevisiae deletion strains, locus YNL020C, strain ARK1, active compounds read low 0.978 | S. cerevisiae deletion strains, locus YNL161W, strain CBK1, active compounds read low 0.959 | S. cerevisiae deletion strains, locus YNL183C, strain NPR1, active compounds read low 1.01 | S. cerevisiae deletion strains, locus YNL207W, strain RIO2, active compounds read low 0.953 | S. cerevisiae deletion strains, locus YNL222W, strain SSU72, active compounds read low 0.947 | S. cerevisiae deletion strains, locus YNL307C, strain MCK1 (second series), active compounds read low 0.984 | S. cerevisiae deletion strains, locus YOL078W, strain AVO1, active compounds read low 0.951 | S. cerevisiae deletion strains, locus YOL136C, strain PFK27, active compounds read low 0.999 | S. cerevisiae deletion strains, locus YOR061W, strain CKA2, active compounds read low 0.988 | S. cerevisiae deletion strains, locus YOR119C, strain RIO1, active compounds read low 1.03 | S. cerevisiae deletion strains, locus YOR231W, strain MKK1, active compounds read low 1.01 | S. cerevisiae deletion strains, locus YOR329C, strain SCD5, active compounds read low 0.973 | S. cerevisiae deletion strains, locus YPL031C, strain PHO85, active compounds read low 0.993 | S. cerevisiae deletion strains, locus YPL153C, strain RAD53, active compounds read low 0.992 | S. cerevisiae deletion strains, locus YPL204W, strain HRR25, active compounds read low 0.991 | S. cerevisiae deletion strains, locus YPL209C, strain IPL1, active compounds read low 0.951 | S. cerevisiae deletion strains, locus YPL256C, strain CLN2, active compounds read low 1.01 | S. cerevisiae deletion strains, locus YPR025C, strain CCL1, active compounds read low 0.97 | S. cerevisiae deletion strains, locus YPR106W, strain ISR1, active compounds read low 0.963 | S. cerevisiae deletion strains, locus YPR111W, strain DBF20, active compounds read low 0.953 | S. cerevisiae deletion strains, strain NNK1, active compounds read low 0.971 | S. cerevisiae deletion strains, strain TSCII, active compounds read low 0.956
